# Screens (PubChem BioAssay)
# Shown are actives, neighbours in structure and some others; about 3.4% of the full set was active somewhere.
# miR122 inh – miR-122 Renilla sensor signal increase in Huh7, primary screen, miR-122 inhibitor project, cell-based, single point, plate reader; Huh7 miR-122 Renilla luciferase sensor, 48 h; neutral wells = 0, positive control = 100; activation (reporter increase), % at 12.5 µM; actives 0.3% (n = 340,000);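 active = mean replicate activation score at least 90 and every replicate individually at or above 90; inconclusive = only one of the two criteria met; inactive = neither criterion met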;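 also: higher luciferase means less miR-122 activity so hits act as miR-122 inhibitors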
# Env fusion inh – inhibitors of HIV-1 Env-driven cell-cell fusion, primary screen, HeLa-JRFL effector, CEM21 target cells, luciferase | inhibition, % at 12.3 µM | AID 651610, 2012 | actives 1.1% (n = 360,000);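 active = mean replicate inhibition score of at least 50 and every replicate individually at or above 50; inconclusive = only one of the two criteria met; inactive = mean below 50 and not all replicates reaching 50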;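 also: 0% = plate neutral controls and 100% = maraviroc near 300 nM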
# Wnt bcat act – Wnt/beta-catenin pathway activators, primary screen, cell-based, plate reader, single point | Wnt/beta-catenin reporter cell assay, activator | activation, % at 9.35 µM | actives 1.2% (n = 300,000) | AID 743398, 2014; in the data active = activation above about 30%, passing the limit was not always enough; inconclusive = no clear call, values can overlap the other calls;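 also: 0% = neutral control wells and 100% = positive control wells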
# esBAF inh – Bmi1 luciferase reporter increase in mESCs, primary screen, esBAF inhibitor project, mouse ES cells, Bmi1 luciferase knock-in, single point; 24 h; 100% = twice the neutral-well signal; reporter increase, % at 12.5 µM; actives 2% (n = 350,000); AID 602393, 2012; in the data active = activation above about 40%; inconclusive = no clear call, values can overlap the other calls;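 also: 0% = median of the plate's neutral control wells and 100% = double that signal; a rise in the Bmi1 reporter signal indicates esBAF inhibition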
# MITF TRPM1 HTS – activators of MITF-driven TRPM1 promoter reporter, primary screen, cell-based, SK-MEL-5, luciferase, single point; activation, % at 12.5 µM; actives 0.75% (n = 300,000); AID 588334, 2011; SK-MEL-5 TRPM1-promoter luciferase, 24 h; % of positive control, neutral wells = 0;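 active = mean activation of at least 80% with every replicate also reaching 80%; inconclusive = mean reaches 80% but some replicate falls short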;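 also: 0% = neutral control wells and 100% = parthenolide positive control wells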
# * hit, by the source's call; i = inactive; ? = inconclusive; / = no result given; ! = not active in a repeat; [ ] = another dose, or the depositor's remark.
SMILES,miR122 inh,Env fusion inh,Wnt bcat act,esBAF inh,MITF TRPM1 HTS
O=C(C1CCOCC1)N1C[C@@H]2[C@H](c3ccccc31)[C@H](CO)N2C(=O)Nc1cccc(F)c1,-10.0[16.7 µM],/,/,-6.9,/
CCCOP(=O)(OCCC)C(Nc1cccc(C(F)(F)F)c1)c1ccc(C)cc1 (configuration not stated),9.6,80.6*,/,-3.4,2.6
COCC(=O)Nc1nc2ccc(C)cc2s1,/,-114.0,39.7*,/,49.2
C[C@H](CO)N1C[C@H](C)[C@@H](CN(C)S(=O)(=O)c2ccccc2F)Oc2ncc(C#Cc3ccccc3)cc2C1=O,-6.2[16.7 µM],-5.5[16.7 µM],/,7.3,/
NC(=O)c1ccccc1NC(=O)CCc1ccccc1,1.0,/,10.4,48.3*,59.1
COc1cc(NC(=O)c2ccc(N3CCCC3=O)cc2)cc(OC)c1,-3.7,-16.8,-2.1,59.0*,61.7
CC(=O)N(C)C[C@H]1Oc2cc(-c3ccccc3C)ccc2S(=O)(=O)N([C@H](C)CO)C[C@@H]1C,-7.0[16.7 µM],-5.5[16.7 µM],/,4.0,/
Cc1nc2ccccn2c1C(=O)NN,0.9,-0.8,/,/,-7.0
Cc1cc(C(=O)Nc2cccc3c2O[C@H](CN(C)C(=O)Nc2ccc(C(F)(F)F)cc2)[C@@H](C)CN([C@H](C)CO)C3=O)n(C)n1,6.2[16.7 µM],-7.0[16.7 µM],/,-9.9,/
Cc1nn(C)c(C)c1/C=C/C(=O)c1cccs1,-5.3,-84.8,39.1*,18.7,/
C=CCNC(=O)C1CC(=O)N(c2ccc(OCC(=O)Nc3ccccc3)cc2)C1 (configuration not stated),-10.5,-22.7,?,53.0*,?
COC(=O)[C@]12CCCCC=C1N(Cc1ccco1)C(=O)[C@H](CC(=O)NCCc1ccccc1OC)C2,/,91.9*,5.1,/,/
COCC#Cc1ccc2c(c1)O[C@@H](CN(C)Cc1ccc3c(c1)OCO3)[C@H](C)CN([C@@H](C)CO)S2(=O)=O,-1.4[16.7 µM],6.7[16.7 µM],/,0.9,/
Cc1nn(-c2ccccc2)c(N)c1-c1ccccc1,-3.3,-66.2,?,66.9*,114.3*
CO[C@@H]1CN(C)C(=O)c2ccc(NC(C)=O)cc2OC[C@@H](C)N(C(=O)CN2CCOCC2)C[C@H]1C,-5.1[16.7 µM],/,/,0.6,/
CC(C)c1ccc(NC(=O)C2=NNC(=O)CC2)cc1,/,-37.7,?,/,77.6
O=C(Cc1ccccc1)NNC(=O)Nc1cccc(Cl)c1,7.8,?,/,-6.3,0.8
Cc1nn(-c2ccccc2)c(C)c1/C=N/O,-6.7,/,/,11.5,2.3
Cc1ccc(NC(=S)c2ccccc2)cc1,-12.3,/,?,67.8*,81.5*
Nc1nnc(-c2cccc([N+](=O)[O-])c2)o1,/,-8.0,2.1,/,12.7
C[C@@H]1CCCCO[C@H](CN(C)C(=O)Cc2ccccc2)[C@H](C)CN([C@H](C)CO)C(=O)c2cc(NS(=O)(=O)c3ccccc3)ccc2O1,12.1[16.7 µM],-8.8[16.7 µM],/,3.8,/
CCn1c(=NC(=O)c2ccco2)sc2cccc(F)c21,89.4,-59.8,27.8,69.8*,19.6
O=C1N=C(N2CCCCC2)S/C1=C\c1ccc(Br)cc1,-15.9,8.5,-0.4,31.3,/
Cn1c(=O)c2c(nc(Oc3ccc4ccccc4c3)n2C)n(C)c1=O,11.2,102.5*,/,-6.8,31.5
O=C(NC(=S)NCc1ccc2c(c1)OCO2)c1ccccc1,111.2*,/,-1.0,-5.5,-4.7
SMILES,miR122 inh,Env fusion inh,Wnt bcat act,esBAF inh,MITF TRPM1 HTS
Cc1nn(-c2nc3ccccc3[nH]2)c(N)c1-c1ccccc1,8.7,-342.3,54.8*,/,68.5
C[C@H](CO)N1C[C@H](C)[C@H](CN(C)C)Oc2cc(C3=CCCC3)ccc2S1(=O)=O,40.0[16.7 µM],24.7[16.7 µM],/,-16.6,/
COCC(=O)Nc1ccc2c(c1)OC[C@@H](C)N(Cc1cc(-c3ccccc3)on1)C[C@@H](C)[C@H](OC)CN(C)C2=O,/,/,/,4.0,/
Nc1ncnc(N2CCc3ccccc32)c1[N+](=O)[O-],-1.3,66.8*,-1.5,-19.2,-22.1
CCOC(=O)c1cnc(SCc2ccc(C)cc2)nc1N,-2.7,/,/,60.8*,73.5
Cc1noc(C)c1S(=O)(=O)Nc1ccc2c(c1)C(=O)N([C@H](C)CO)C[C@H](C)[C@@H](CN(C)S(=O)(=O)c1cccs1)OCCCC[C@H](C)O2,20.7[16.7 µM],-42.7[16.7 µM],/,-3.7,/
Cc1ccc(/C=N/NC(=O)c2cccc(S(=O)(=O)Nc3cccc(Cl)c3)c2)o1,/,9.2,-1.8,/,/
C[C@H](CO)N1C[C@H](C)[C@H](CN(C)C(=O)c2ccncc2)OCCCC[C@H](C)Oc2ccc(NS(=O)(=O)c3cn(C)cn3)cc2C1=O,2.7[16.7 µM],1.2[16.7 µM],/,0.1,/
Cc1c(C(=O)Nc2ccccc2F)cnn1-c1ccccc1,-9.1,-36.4,10.0,24.0,88.4*
C[C@@H]1CCCCO[C@H](CN(C)C(=O)Nc2cccc3ccccc23)[C@H](C)CN([C@@H](C)CO)C(=O)c2cc(NC(=O)CCC(F)(F)F)ccc2O1,-3.6[16.7 µM],-16.3[16.7 µM],/,45.5*,/
COCCNC(=O)C[C@@H]1CC[C@@H]2[C@H](COc3ccc(NC(=O)c4cc(C)on4)cc3C(=O)N2C)O1,47.8[16.7 µM],/,/,-2.1,/
CSCCC1C(C#N)=C(N)Oc2n[nH]c(-c3cccs3)c21 (configuration not stated),-2.6,-194.6,10.4,-10.4,-1.0
CCOC(=O)CN(C(=O)CSc1nnc(Cc2ccccc2)n1-c1ccc(C)cc1)c1ccccc1,-8.1,/,/,12.9,-5.4
Cc1ccccc1-c1nc2ccccc2[nH]1,-4.8,/,/,57.7*,56.6
Cc1nc(NC(=O)c2ccc(Cl)cc2)sc1Cc1ccc2c(c1)OCO2,57.2,-452.1,1.7,6.3,-1.4
CCOc1ccc(N2C(=O)CC(SCCN)C2=O)cc1 (configuration not stated),-0.3,-91.2,33.9*,-0.3,/
CCC(=O)N(C)C[C@H]1Oc2ncc(C3=CCCC3)cc2C(=O)N([C@H](C)CO)C[C@@H]1C,-0.7[16.7 µM],-6.8[16.7 µM],/,5.2,/
O=C(Nc1cccc(Cl)c1)N[C@H]1CC[C@@H](CCn2cc(Cc3ccccc3)nn2)O[C@H]1CO,0.1[16.7 µM],-1.6[16.7 µM],/,7.7,/
O=C(CN1c2ccccc2Sc2ccccc21)NNC(=O)Nc1cccc(Cl)c1,112.7*,22.4,14.7,1.6,-4.1
Cc1nc(SCc2nc3ccc(Cl)cc3[nH]2)c2oc3ccccc3c2n1,1.1,1.4,16.7,5.5,-4.8
Cc1ccc(N(C)S(=O)(=O)c2cccc(C(=O)N(C)Cc3cnn(-c4ccccc4)c3)c2)cc1,-2.6,63.4*,-2.4,6.7,-8.5
Cc1ccc(-c2nc3ccccc3[nH]2)cc1NC(=O)c1ccco1,5.5,/,2.4,36.5,29.0
C[C@@H]1CCCCO[C@@H](CN(C)C(=O)Nc2ccc(F)cc2)[C@@H](C)CN([C@H](C)CO)C(=O)c2cc(NC(=O)CCC(F)(F)F)ccc2O1,5.1[16.7 µM],-11.7[16.7 µM],/,0.9,/
CCc1ccccc1Nc1nc(N)nc(COC(=O)c2cccn2C)n1,3.2,-33.1,-5.9,25.6,32.0
O=C(Nc1nnc(C23CC4CC(CC(C4)C2)C3)s1)c1ccco1,0.4,-22.1,41.2*!,31.2,77.9
C#CCn1cccc(C(=O)Nc2ccc(OC)cc2)c1=O,-2.3,-12.5,10.6,52.7*,49.5
CC(C)(C)c1ccc(OCC(=O)NCC(c2cccs2)N2CCOCC2)cc1 (configuration not stated),0.8,62.3*,0.3,-8.2,-2.5
CC(C)(C)OC(=O)NNC(=S)NC1CCCCC1,/,-2.0,45.6*,/,3.6
